# Test results reported in PubChem BioAssay (NCATS).
# Several values for one entry are separate records, joined by “and”; a condition that tells them apart may be missing. Equal values may be shown once. Unmarked numbers belong to inactive results. Inconclusive results are not listed. Entries that show only a call come without a potency. Activity calls are given as the source filed them. Unless noted, the call rests on the fitted dose curve; in most records, active means well fitted curve in the direction sought with a large enough effect; inconclusive means small, poorly fitted or top-dose-only effect, or another doubt; inactive means no such curve, though single readings can be large; an effect the other way counts as inactive or inconclusive.
# Experiments:
# [1] = qHTS to identify inhibitors of the type 1 interferon - major histocompatibility complex class I in skeletal muscle: primary screen against the NCATS Mechanism Interrogation Plate v5.0 (MIPE) Libary (AID 1347411); further: nearly all actives have a fitted effect of over 65% in size; further: potency means the concentration at half of the fitted maximal effect
# In short: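 Seed engineered human myoblasts (HLA-B HiBit) in medium without dexamethasone containing 4 ng/ml IFN-beta; after 1 hr add compound titrations (top 46 uM final). Incubate 24 hrs at 37 C, lyse 10 min with HiBiT reagent, read luminescence.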
# [2] = molecular target: Protein phosphatase 1D (Homo sapiens) (UniProt O15297); test: RapidFire Mass Spectrometry qHTS Assay for Modulators of WT P53-Induced Phosphatase 1 (WIP1) (AID 1347424);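 further: amount of dephosphorylated VEPPL-S-QETFS peptide product formed by WIP1; series mostly up to about 63 µM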
# In short: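 RapidFire mass spectrometry measured dephosphorylated peptide after 5 min room-temperature reaction of 2 uM VEPPL-pS-QETFS with 10 nM WIP1 (50 mM Tris-HCl pH 7.5, 30 mM MgCl2, 0.1 mM EGTA, BSA), following 1 hr compound preincubation; 1 uM isotope-labelled product standard.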
# [3] = Validation qHTS assay for inhibitors of Activation Induced Cytidine Deaminase (AID): UDG Counterscreen signal (AID 1347427)
# In short: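 Fluorescence at 560 nm excitation, 665 nm emission reports UDG signal after 250 mM NaOH (2x) addition and 30 min. Enzymes (AID 1 uM, UDG 2 U/mL, at 4/3x) preincubated 10 min with compound, then 4 h with 4x 250 nM DJC20/DJC23 substrate at room temperature.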
# [4] = molecular target: Single-stranded DNA cytosine deaminase (Homo sapiens) (UniProt Q9GZX7); test: Validation qHTS assay for inhibitors of Activation Induced Cytidine Deaminase (AID): AID signal (AID 1347429)
# In short: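 Steps: dispense AID with UDG; pin-transfer compound up to 114 uM final; add DJC20/DJC23 substrate and hold 4 hr at room temperature; add NaOH, hold 30 min; read FRET signal (540/590 nm).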
# [5] = Primary qHTS for Huh7 cytotoxicity: counterscreen for inhibitors of MERS-S pseudotyped particle cell entry (AID 1479147; calls by dose curve)
# [6] = Primary qHTS for inhibitors of MERS-S pseudo-typed particle cell entry (AID 1479149; calls by dose curve; further: nearly all actives have a fitted effect of over 60% in size; on activity change, negative = inhibition: series mostly up to about 57 µM)
# [7] = Primary qHTS for Vero E6 cytotoxicity: counterscreen for inhibitors of SARS-S pseudo-typed particle cell entry (AID 1479150; calls by dose curve)
# [8] = Primary qHTS for inhibitors of La Crosse Virus (LACV) - induced cell death in SH-SY5Y cells (AID 1508616);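 further: top concentration of the series differs between compounds; higher means more rescue of cells from virus-induced death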
# In short: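 SH-SY5Y, 6000 cells/well; cpd via pin tool in DMSO; LACV 0.01 MOI; 6 d 37C 5% CO2; ATPLite, 5 min RT; luminescence normalized to ±virus DMSO controls.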
# [9] = molecular target: Calcium and integrin-binding protein 1 (Homo sapiens) (UniProt Q99828); test: Primary qHTS for Identification of Calcium Integrin Binding Protein 1 (CIB1) Competitor (AID 1508620);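 further: GST tagged CIB1 binding a fluorescein labelled alphaIIb integrin peptide tracer; top concentration of the series differs between compounds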
# In short: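 CIB1-GST (1 uM final) and compound incubated 15 min at room temperature before adding FITC-alphaIIb peptide tracer (100 nM final). Competition for binding read by fluorescence polarization (ex 480, em 540) after another 15 min at room temperature.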
# [10] = Primary qHTS for small molecule stabilizers of the endoplasmic reticulum resident proteome: Secreted ER Calcium Modulated Protein (SERCaMP) assay (AID 1508630); further: potency means the concentration at half of the fitted maximal effect
# In short: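 The SH-SY5Y reporter protocol was run at 3 concentrations up to 38.3 uM (primary) or 11 concentrations (follow-up): 16 h compound, 100 nM thapsigargin for 4 h, then extracellular luciferase luminescence.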
# [11] = molecular target: Protein phosphatase 1D (Homo sapiens) (UniProt O15297); test: Rhodamine-PBP qHTS Assay for Modulators of WT P53-Induced Phosphatase 1 (WIP1) (AID 1347425)
# In short: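 The read-out is the change in Rhodamine-PBP fluorescence (f1 - f0, ex 525/em 598 nm) as Pi is released, read each minute for 11 min. Final reaction: 5 nM WIP1, 10 uM phosphopeptide VEPPL-pS-QETFS, 10 uM Rh-PBP, 50 mM Tris-HCl pH 7.5, 30 mM MgCl2. Compound was preincubated with enzyme for 1 hour at room temperature.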
# [12] = Primary qHTS for inhibitors of SARS-S pseudo-typed particle cell entry (AID 1479145; calls by dose curve; further: nearly all actives have a fitted effect of over 45% in size; on activity change, negative = inhibition: series mostly up to about 57 µM)
# [13] = qHTS for inhibitors of adenylyl cyclases using a fission yeast platform: a pilot screen against the NCATS LOPAC library (AID 1347410)
# In short: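 GFP from fbp1-GFP reporter, read by Acumen laser cytometry, indicates AC inhibition in fission yeast expressing AC9, GNAS and PDE4D2. Cells grown 18 h in the dark at 30C with compounds, final up to 57 uM.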
# [14] = molecular target: Calcium and integrin-binding protein 1 (Homo sapiens) (UniProt Q99828); test: Validation qHTS for Identification of Calcium Integrin Binding protein 1 (CIB1) Competitor (AID 1508618)
# In short: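 CIB1-GST (1 uM final) incubated 15 min at room temperature with compounds (up to 114 uM), then FITC-labelled alphaIIb peptide (100 nM) added. FP read (Ex 480/Em 540) after 15 min, pH 7.4 buffer containing 5 mM CaCl2.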
# [15] = Confirmatory qHTS for VERO E6 Cytotoxicity Assay: Counterscreen for SARS-CoV-2 CPE Assay (AID 1508605; calls by dose curve; further: series mostly up to about 20 µM; nearly all actives have a fitted effect of over 60% in size)
# [16] = Confirmatory qHTS for small molecule stabilizers of the endoplasmic reticulum resident proteome: Secreted ER Calcium Modulated Protein (SERCaMP) assay (AID 1508628); further: potency means the concentration at half of the fitted maximal effect; nearly all actives have a fitted effect of over 40% in size
# In short: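 Reporter secretion upon ER calcium depletion (100 nM thapsigargin, 4 h, 37C) is measured as medium luminescence with coelenterazine, after 16 h compound pretreatment of SH-SY5Y-GLuc-SERCaMP cells; primary at three concentrations up to 38.3 uM, follow-up at 11 (up to 76.6 uM).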
# Sequence of Calcium and integrin-binding protein 1 (Homo sapiens) (Q99828 whole entry, looked up): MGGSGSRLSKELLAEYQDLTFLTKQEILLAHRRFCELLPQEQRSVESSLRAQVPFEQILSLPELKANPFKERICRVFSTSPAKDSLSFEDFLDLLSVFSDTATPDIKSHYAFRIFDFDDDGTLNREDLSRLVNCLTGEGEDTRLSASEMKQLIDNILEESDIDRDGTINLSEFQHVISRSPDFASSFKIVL
# Sequence of Protein phosphatase 1D (Homo sapiens) (O15297 whole entry, looked up): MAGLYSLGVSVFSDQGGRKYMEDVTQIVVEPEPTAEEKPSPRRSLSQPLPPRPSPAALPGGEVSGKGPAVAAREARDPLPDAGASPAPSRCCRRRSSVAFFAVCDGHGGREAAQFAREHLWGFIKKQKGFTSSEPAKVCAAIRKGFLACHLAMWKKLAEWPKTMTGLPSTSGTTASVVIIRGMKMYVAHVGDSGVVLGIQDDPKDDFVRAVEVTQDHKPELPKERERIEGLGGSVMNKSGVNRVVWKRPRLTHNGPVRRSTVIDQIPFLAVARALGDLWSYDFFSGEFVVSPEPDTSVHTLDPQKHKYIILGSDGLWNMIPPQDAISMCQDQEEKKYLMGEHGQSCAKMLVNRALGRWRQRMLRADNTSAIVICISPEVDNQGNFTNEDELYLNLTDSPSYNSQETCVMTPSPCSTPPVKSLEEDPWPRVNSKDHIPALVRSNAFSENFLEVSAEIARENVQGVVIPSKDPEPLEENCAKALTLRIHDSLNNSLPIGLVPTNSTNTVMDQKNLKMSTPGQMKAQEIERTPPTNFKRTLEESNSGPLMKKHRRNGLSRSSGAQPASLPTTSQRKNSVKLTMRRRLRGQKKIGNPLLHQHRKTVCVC
# Sequence of Single-stranded DNA cytosine deaminase (Homo sapiens) (Q9GZX7 whole entry, looked up): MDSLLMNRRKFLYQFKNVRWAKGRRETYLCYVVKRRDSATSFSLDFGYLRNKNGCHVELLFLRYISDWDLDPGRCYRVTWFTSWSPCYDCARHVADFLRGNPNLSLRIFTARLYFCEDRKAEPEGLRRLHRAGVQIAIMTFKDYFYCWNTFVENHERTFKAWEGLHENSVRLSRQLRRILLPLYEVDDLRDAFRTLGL
compound,measurement,setting,value
O=C(O)CCCc1ccc(N(CCCl)CCCl)cc1,Potency,[1],inactive
same,Potency,[2],inactive
same,outcome,[3],inactive
same,outcome,[4],inactive
same,Potency,[5],inactive
same,Potency,[6],inactive
same,Potency,[7],inactive
same,outcome,[8],inactive
same,Potency,[9],inactive
same,Potency,[10],inactive
NC(=O)c1cc([N+](=O)[O-])cc([N+](=O)[O-])c1,Potency,[2],inactive
same,outcome,[11],inactive
same,Potency,[12],inactive
same,Potency,[5],inactive
same,Potency,[6],inactive
same,Potency,[7],inactive
same,outcome,[8],inactive
same,Potency,[9],inactive
same,Potency,[10],inactive
Cc1ncsc1CCCl,outcome,[13],inactive
same,Potency,[2],inactive
same,outcome,[3],inactive
same,outcome,[4],inactive
same,Potency,[12],inactive
same,Potency,[5],inactive
same,Potency,[6],inactive
same,Potency,[7],inactive
same,outcome,[8],inactive
same,outcome,[14],inactive
same,Potency,[9],inactive
same,Potency,[10],inactive
C[C@]12CC[C@@H]3c4ccc(OC(=O)N(CCCl)CCCl)cc4CC[C@H]3[C@@H]1CC[C@@H]2OP(=O)(O)O,Potency,[1],inactive
same,Potency,[5],inactive
same,Potency,[6],inactive
same,Potency,[7],inactive
same,Potency,[9],inactive
O=C(CCCN1CCC2(CC1)C(=O)NCN2c1ccccc1)c1ccc(F)cc1,outcome,[13],inactive
same,Potency,[2],inactive
same,outcome,[11],inactive
same,outcome,[3],inactive
same,outcome,[4],inactive
same,Potency,[12],inactive
same,Potency,[15],inactive
same,outcome,[14],inactive
same,Potency,[9],inactive
same,Potency,[16],5.62 µM (active) and 2.24 µM (active) and 3.16 µM (active)
same,Potency,[10],1000 nM (active)
O=P1(N(CCCl)CCCl)NCCCO1 (stereo not given),outcome,[13],inactive
same,Potency,[1],inactive
same,outcome,[3],inactive
same,outcome,[4],inactive
same,Potency,[12],inactive
same,Potency,[5],inactive
same,Potency,[6],inactive
same,Potency,[7],inactive
same,outcome,[8],inactive
same,outcome,[14],inactive
same,Potency,[9],inactive
same,Potency,[10],inactive
CN1C(=O)COc2c(C(=O)NC3CN4CCC3CC4)cc(Cl)cc21 (stereo not given),Potency,[1],inactive
same,Potency,[2],inactive
same,outcome,[11],inactive
same,outcome,[8],inactive
same,Potency,[9],inactive
same,Potency,[10],inactive
CC(C)(C)c1ccc(O)cc1,Potency,[2],inactive
same,outcome,[11],inactive
same,Potency,[12],inactive
same,Potency,[6],inactive
same,outcome,[8],inactive
CCCCC/C=C\C/C=C\C/C=C\C/C=C\CCCC(=O)NCC(=O)O,Potency,[2],inactive
same,outcome,[11],inactive
same,outcome,[3],inactive
same,outcome,[8],inactive
same,Potency,[9],inactive
same,Potency,[10],inactive
CCCCCN(C)CCC(O)(P(=O)(O)O)P(=O)(O)O,outcome,[13],inactive
same,"activity change, negative = inhibition",[12],-12.9% [at 11.4 µM]
same,"activity change, negative = cytotoxicity",[5],3.48% [at 11.4 µM]
same,"activity change, negative = inhibition",[6],-24.6% [at 11.4 µM]
same,"activity change, negative = cytotoxicity",[7],1.39% [at 11.4 µM]
same,outcome,[14],inactive
CC(C)(C)NCC(O)c1ccccc1Cl (stereo not given),outcome,[13],inactive
same,Potency,[2],inactive
same,outcome,[11],inactive
same,outcome,[3],inactive
same,outcome,[4],inactive
same,Potency,[12],inactive
same,Potency,[5],inactive
same,Potency,[6],inactive
same,Potency,[7],inactive
same,outcome,[8],inactive
same,outcome,[14],inactive
same,Potency,[9],inactive
same,Potency,[10],inactive
O=[N+]([O-])O[C@H]1CO[C@H]2[C@@H]1OC[C@H]2O[N+](=O)[O-],Potency,[2],inactive
same,outcome,[11],inactive
same,Potency,[12],inactive
same,Potency,[5],inactive
same,Potency,[6],inactive
same,Potency,[7],inactive
same,outcome,[8],inactive
same,Potency,[9],inactive
COc1cccc2c1C(=O)c1c(O)c3c(c(O)c1C2=O)C[C@@](O)(C(=O)CO)CC3OC1CC(N2CCOC(OC)C2)C(O)C(C)O1 (stereo not given in full),Potency,[1],93 nM (active)
same,Potency,[2],inactive
same,outcome,[11],inactive
same,Potency,[12],inactive
same,Potency,[6],inactive
same,Potency,[7],inactive
same,outcome,[8],inactive
same,Potency,[10],inactive
CN1C(=O)CCS(=O)(=O)C1c1ccc(Cl)cc1 (stereo not given),outcome,[13],inactive
same,Potency,[1],inactive
same,Potency,[2],inactive
same,outcome,[11],inactive
same,outcome,[3],inactive
same,outcome,[4],inactive
same,Potency,[12],inactive
same,Potency,[5],inactive
same,Potency,[7],inactive
same,outcome,[8],inactive
same,outcome,[14],inactive
same,Potency,[9],inactive
same,Potency,[10],inactive
C[C@]12CCC(=O)C=C1CC[C@@H]1[C@@H]2CC[C@]2(C)C(=O)CC[C@@H]12,Potency,[2],inactive
same,outcome,[11],inactive
same,Potency,[12],inactive
same,Potency,[5],inactive
same,Potency,[6],inactive
same,Potency,[7],inactive
same,outcome,[8],inactive
same,Potency,[9],inactive
same,Potency,[10],inactive
C[N+]1(CCF)[C@@H]2CC[C@H]1CC(OC(=O)C(O)(c1ccccc1)c1ccccc1)C2 (stereo not given in full),Potency,[2],inactive
same,outcome,[11],inactive
same,Potency,[5],inactive
same,Potency,[6],inactive
same,Potency,[7],inactive
same,outcome,[8],inactive
same,Potency,[9],inactive
same,Potency,[10],inactive
CCc1cc2c(s1)-n1c(C)nnc1CN=C2c1ccccc1Cl,Potency,[2],inactive
same,outcome,[11],inactive
same,Potency,[12],inactive
same,Potency,[5],inactive
same,Potency,[6],inactive
same,Potency,[7],inactive
same,outcome,[8],inactive
same,Potency,[9],inactive
same,Potency,[10],inactive
CC(C)N(CCC(C(N)=O)(c1ccccc1)c1ccccn1)C(C)C (stereo not given),outcome,[13],inactive
same,Potency,[2],inactive
same,outcome,[3],inactive
same,outcome,[4],inactive
same,Potency,[5],inactive
same,Potency,[6],inactive
same,Potency,[7],inactive
same,outcome,[8],inactive
same,outcome,[14],inactive
same,Potency,[9],inactive
same,Potency,[10],inactive
Oc1ccc(Cl)cc1,Potency,[2],inactive
same,outcome,[11],inactive
same,Potency,[12],inactive
same,Potency,[5],inactive
same,Potency,[6],inactive
same,Potency,[7],inactive
same,outcome,[8],inactive
CC(C)c1cccc(C(C)C)c1O,outcome,[13],inactive
same,Potency,[1],inactive
same,Potency,[2],inactive
same,outcome,[11],inactive
same,outcome,[3],inactive
same,outcome,[4],inactive
same,Potency,[12],inactive
same,Potency,[5],inactive
same,Potency,[6],inactive
same,Potency,[7],inactive
same,outcome,[8],inactive
same,outcome,[14],inactive
same,Potency,[9],inactive
same,Potency,[10],inactive
O=C1c2ccccc2C(=O)c2ccccc21,Potency,[2],inactive
same,outcome,[11],inactive
same,Potency,[12],inactive
same,Potency,[5],inactive
same,Potency,[6],inactive
same,Potency,[7],inactive
same,outcome,[8],inactive
same,Potency,[9],inactive
same,Potency,[10],inactive
C=C(C)[C@H]1CN[C@H](C(=O)O)[C@H]1CC(=O)O,outcome,[13],inactive
same,Potency,[2],inactive
same,outcome,[11],inactive
same,outcome,[3],inactive
same,outcome,[4],inactive
same,Potency,[12],inactive
same,Potency,[5],inactive
same,Potency,[6],inactive
same,Potency,[7],inactive
same,outcome,[8],inactive
same,outcome,[14],inactive
same,Potency,[9],inactive
same,Potency,[10],inactive
CC(C)C[C@H](CN)CC(=O)O,Potency,[1],inactive
same,Potency,[9],inactive
CNC(C)(C)Cc1ccccc1,Potency,[2],inactive
same,outcome,[11],inactive
same,Potency,[12],inactive
same,Potency,[5],inactive
same,Potency,[6],inactive
same,Potency,[7],inactive
same,outcome,[8],inactive
same,Potency,[9],inactive
same,Potency,[10],inactive
